# From the supplement of paper PMC6378613
# Compound: Cc1ccc(-c2ccc3c(ccc4sc5c(c43)NC[C@@H](C)NC5=O)n2)cn1
# Test: kinase activity remaining relative to vehicle control; higher = less inhibition
# Procedure: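 In vitro radiometric kinase profiling of the MK2 inhibitor PF-3644022 at 0.1, 1 and 10 µM against a panel of kinases (MRC International Centre for Kinase Profiling, Dundee). Read-out is % kinase activity remaining relative to the vehicle control, mean of n=2.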
# Sequence of UniProt Q14680 (Q14680 whole entry, looked up): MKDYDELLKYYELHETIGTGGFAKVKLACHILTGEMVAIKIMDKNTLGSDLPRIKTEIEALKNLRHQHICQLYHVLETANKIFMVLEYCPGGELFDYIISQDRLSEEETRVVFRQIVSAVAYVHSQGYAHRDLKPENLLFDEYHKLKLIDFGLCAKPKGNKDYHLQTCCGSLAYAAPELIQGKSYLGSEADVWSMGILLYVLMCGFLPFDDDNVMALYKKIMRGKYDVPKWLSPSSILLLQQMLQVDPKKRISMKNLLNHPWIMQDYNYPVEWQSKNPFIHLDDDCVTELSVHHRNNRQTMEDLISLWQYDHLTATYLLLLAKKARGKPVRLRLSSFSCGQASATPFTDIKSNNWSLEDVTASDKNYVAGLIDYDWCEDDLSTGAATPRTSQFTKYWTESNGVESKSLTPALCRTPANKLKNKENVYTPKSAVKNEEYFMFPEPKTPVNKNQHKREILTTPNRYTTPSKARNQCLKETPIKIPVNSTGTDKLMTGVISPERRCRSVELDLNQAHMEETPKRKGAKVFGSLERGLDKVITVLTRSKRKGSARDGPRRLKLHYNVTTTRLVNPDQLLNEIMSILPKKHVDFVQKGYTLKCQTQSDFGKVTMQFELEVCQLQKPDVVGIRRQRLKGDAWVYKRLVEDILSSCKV
# Sequence of UniProt O75385 (O75385 whole entry, looked up): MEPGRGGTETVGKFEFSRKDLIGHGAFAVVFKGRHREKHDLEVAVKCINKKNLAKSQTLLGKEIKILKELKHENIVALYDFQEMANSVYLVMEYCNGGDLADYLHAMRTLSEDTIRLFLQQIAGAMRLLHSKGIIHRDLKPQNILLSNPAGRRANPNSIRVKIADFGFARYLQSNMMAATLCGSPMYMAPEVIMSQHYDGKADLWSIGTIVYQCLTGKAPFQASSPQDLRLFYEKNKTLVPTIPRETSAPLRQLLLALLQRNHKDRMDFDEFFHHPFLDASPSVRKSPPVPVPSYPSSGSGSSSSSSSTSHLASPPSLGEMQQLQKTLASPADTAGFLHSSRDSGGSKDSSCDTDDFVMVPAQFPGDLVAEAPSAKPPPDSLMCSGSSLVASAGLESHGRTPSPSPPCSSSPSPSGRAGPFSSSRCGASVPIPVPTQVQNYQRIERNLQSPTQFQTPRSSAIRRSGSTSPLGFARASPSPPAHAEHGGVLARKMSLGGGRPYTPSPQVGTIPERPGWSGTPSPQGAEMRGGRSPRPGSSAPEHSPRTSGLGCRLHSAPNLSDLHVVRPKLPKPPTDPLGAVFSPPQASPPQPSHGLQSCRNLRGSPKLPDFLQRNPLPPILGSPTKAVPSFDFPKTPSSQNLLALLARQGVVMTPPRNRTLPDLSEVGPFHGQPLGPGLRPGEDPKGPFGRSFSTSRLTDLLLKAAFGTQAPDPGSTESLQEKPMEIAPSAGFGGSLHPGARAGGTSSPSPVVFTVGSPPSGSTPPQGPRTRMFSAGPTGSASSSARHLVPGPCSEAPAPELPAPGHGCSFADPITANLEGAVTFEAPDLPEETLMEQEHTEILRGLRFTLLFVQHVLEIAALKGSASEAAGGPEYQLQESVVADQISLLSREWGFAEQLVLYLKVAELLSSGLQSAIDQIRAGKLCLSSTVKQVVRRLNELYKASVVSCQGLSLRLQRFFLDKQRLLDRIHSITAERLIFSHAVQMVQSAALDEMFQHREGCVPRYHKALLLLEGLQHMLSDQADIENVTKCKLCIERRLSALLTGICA
# Sequence of UniProt Q9HBH9 (Q9HBH9 whole entry, looked up): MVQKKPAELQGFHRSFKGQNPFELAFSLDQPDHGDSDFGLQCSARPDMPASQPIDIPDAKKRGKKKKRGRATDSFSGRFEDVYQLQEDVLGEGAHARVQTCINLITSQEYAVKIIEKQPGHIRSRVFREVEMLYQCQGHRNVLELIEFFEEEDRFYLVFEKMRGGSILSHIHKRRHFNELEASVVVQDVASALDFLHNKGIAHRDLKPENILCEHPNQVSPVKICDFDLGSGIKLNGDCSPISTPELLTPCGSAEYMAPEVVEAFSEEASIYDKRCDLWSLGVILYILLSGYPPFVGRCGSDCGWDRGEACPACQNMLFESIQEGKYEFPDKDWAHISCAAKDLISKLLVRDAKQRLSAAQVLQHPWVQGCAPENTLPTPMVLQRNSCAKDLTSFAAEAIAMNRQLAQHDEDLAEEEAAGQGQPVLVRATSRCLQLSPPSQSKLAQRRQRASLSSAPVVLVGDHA
# Sequence of UniProt Q92630 (Q92630 whole entry, looked up): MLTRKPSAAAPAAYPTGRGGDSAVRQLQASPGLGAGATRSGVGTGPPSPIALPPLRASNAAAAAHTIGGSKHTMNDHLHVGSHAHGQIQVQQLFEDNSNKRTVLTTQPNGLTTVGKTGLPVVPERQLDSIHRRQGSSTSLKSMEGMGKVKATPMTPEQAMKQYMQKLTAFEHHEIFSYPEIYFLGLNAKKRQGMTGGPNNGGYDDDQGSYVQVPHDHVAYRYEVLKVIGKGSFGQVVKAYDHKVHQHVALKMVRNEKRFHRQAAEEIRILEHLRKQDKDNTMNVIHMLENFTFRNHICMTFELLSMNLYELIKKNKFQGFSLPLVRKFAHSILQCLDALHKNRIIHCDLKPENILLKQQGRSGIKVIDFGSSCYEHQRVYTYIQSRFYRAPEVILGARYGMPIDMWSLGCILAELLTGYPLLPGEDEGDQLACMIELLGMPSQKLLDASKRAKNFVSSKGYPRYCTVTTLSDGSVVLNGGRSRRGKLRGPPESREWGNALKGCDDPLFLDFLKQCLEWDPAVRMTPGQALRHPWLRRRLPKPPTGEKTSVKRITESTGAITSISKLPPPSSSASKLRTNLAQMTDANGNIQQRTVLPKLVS
# Sequence of UniProt P53350 (P53350 whole entry, looked up): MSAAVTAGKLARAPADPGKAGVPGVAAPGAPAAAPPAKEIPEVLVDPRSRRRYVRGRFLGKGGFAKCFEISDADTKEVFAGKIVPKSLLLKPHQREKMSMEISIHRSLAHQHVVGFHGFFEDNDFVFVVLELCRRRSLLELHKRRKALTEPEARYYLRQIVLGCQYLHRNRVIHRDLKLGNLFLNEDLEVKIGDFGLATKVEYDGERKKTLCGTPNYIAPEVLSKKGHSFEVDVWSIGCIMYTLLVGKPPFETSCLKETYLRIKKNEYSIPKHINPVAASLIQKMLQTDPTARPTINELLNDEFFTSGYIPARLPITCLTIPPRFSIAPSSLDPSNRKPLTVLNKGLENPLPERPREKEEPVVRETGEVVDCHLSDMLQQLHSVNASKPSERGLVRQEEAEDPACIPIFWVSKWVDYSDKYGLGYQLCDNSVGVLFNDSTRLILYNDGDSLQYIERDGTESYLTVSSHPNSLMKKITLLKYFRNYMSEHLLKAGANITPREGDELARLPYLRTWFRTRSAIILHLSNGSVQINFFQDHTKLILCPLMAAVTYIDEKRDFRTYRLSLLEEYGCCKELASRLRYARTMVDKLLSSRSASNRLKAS
# Sequence of UniProt Q16832 (Q16832 whole entry, looked up): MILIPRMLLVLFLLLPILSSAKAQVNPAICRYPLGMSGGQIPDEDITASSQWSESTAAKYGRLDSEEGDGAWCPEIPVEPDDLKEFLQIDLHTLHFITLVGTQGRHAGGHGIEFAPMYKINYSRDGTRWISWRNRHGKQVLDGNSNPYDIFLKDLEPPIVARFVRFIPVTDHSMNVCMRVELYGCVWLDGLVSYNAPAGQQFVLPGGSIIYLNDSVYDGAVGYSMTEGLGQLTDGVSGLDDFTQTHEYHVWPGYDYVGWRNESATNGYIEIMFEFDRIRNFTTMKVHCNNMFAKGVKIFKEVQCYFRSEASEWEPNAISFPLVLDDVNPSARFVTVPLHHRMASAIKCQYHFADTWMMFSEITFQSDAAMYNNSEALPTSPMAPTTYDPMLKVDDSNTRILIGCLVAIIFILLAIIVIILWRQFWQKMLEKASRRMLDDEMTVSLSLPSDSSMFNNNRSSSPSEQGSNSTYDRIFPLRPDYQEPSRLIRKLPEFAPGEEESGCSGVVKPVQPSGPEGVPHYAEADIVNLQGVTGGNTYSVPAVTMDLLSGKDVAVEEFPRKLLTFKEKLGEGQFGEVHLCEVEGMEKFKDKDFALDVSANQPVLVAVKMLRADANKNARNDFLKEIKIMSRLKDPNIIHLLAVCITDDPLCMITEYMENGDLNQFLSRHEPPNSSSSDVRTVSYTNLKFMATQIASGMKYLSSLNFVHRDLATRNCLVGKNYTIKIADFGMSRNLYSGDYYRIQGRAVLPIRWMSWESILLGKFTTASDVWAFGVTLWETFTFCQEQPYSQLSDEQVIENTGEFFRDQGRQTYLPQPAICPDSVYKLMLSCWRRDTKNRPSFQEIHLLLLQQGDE
target,measurement,setting,value
CK1 gamma 2,kinase activity remaining,inhibitor concentration 0.1 µM,123%
same,kinase activity remaining,inhibitor concentration 1 µM,112%
same,kinase activity remaining,inhibitor concentration 10 µM,102%
DDR2 (UniProt Q16832),kinase activity remaining,inhibitor concentration 0.1 µM,105%
same,kinase activity remaining,inhibitor concentration 1 µM,101%
same,kinase activity remaining,inhibitor concentration 10 µM,91%
MAPKAP-K3,kinase activity remaining,inhibitor concentration 0.1 µM,114%
same,kinase activity remaining,inhibitor concentration 1 µM,62%
same,kinase activity remaining,inhibitor concentration 10 µM,30%
p38 gamma MAPK,kinase activity remaining,inhibitor concentration 0.1 µM,108%
same,kinase activity remaining,inhibitor concentration 1 µM,115%
same,kinase activity remaining,inhibitor concentration 10 µM,97%
SmMLCK,kinase activity remaining,inhibitor concentration 0.1 µM,118%
same,kinase activity remaining,inhibitor concentration 1 µM,112%
same,kinase activity remaining,inhibitor concentration 10 µM,110%
ULK1 (UniProt O75385),kinase activity remaining,inhibitor concentration 0.1 µM,115%
same,kinase activity remaining,inhibitor concentration 1 µM,89%
same,kinase activity remaining,inhibitor concentration 10 µM,75%
MAPKAP-K2,kinase activity remaining,inhibitor concentration 0.1 µM,24%
same,kinase activity remaining,inhibitor concentration 1 µM,9%
same,kinase activity remaining,inhibitor concentration 10 µM,2%
EPH-B1,kinase activity remaining,inhibitor concentration 0.1 µM,113%
same,kinase activity remaining,inhibitor concentration 1 µM,106%
same,kinase activity remaining,inhibitor concentration 10 µM,106%
MNK2 (UniProt Q9HBH9),kinase activity remaining,inhibitor concentration 0.1 µM,111%
same,kinase activity remaining,inhibitor concentration 1 µM,51%
same,kinase activity remaining,inhibitor concentration 10 µM,26%
DYRK2 (UniProt Q92630),kinase activity remaining,inhibitor concentration 0.1 µM,101%
same,kinase activity remaining,inhibitor concentration 1 µM,105%
same,kinase activity remaining,inhibitor concentration 10 µM,52%
MELK (UniProt Q14680),kinase activity remaining,inhibitor concentration 0.1 µM,123%
same,kinase activity remaining,inhibitor concentration 1 µM,102%
same,kinase activity remaining,inhibitor concentration 10 µM,77%
PLK1 (UniProt P53350),kinase activity remaining,inhibitor concentration 0.1 µM,102%
same,kinase activity remaining,inhibitor concentration 1 µM,114%
same,kinase activity remaining,inhibitor concentration 10 µM,98%
PIM3 (UniProt Q86V86),kinase activity remaining,inhibitor concentration 0.1 µM,55%
same,kinase activity remaining,inhibitor concentration 1 µM,18%
same,kinase activity remaining,inhibitor concentration 10 µM,3%
